PubChem BioAssay (Tox21)
Inconclusive results are not listed. Calls of active or inactive are those of the source. Unless noted, the call rests on the fitted dose curve; in most records, active means well fitted curve in the direction sought with a large enough effect in the repeat runs; inconclusive means weak or mixed curves; inactive means no such curve, though single readings can be large; an effect the other way counts as inactive or inconclusive.

Tests used:
[1] = qHTS assay to identify aromatase inhibitors - cell viability counter screen (AID 743084);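 further: cells stimulated with testosterone during compound exposure; nearly all actives have a fitted effect of over 55% in size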; further: potency means the concentration at half of the fitted maximal effect
[2] = molecular target: Aryl hydrocarbon receptor (Homo sapiens) (UniProt P35869); assay: qHTS assay to identify small molecule that activate the aryl hydrocarbon receptor (AhR) signaling pathway (AID 743085); further: nearly all actives have a fitted effect of over 15% in size; further: potency means the concentration at half of the fitted maximal effect;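 on activation: HG2L7.5c1 human HepG2 liver cells with stably integrated DRE-driven firefly reporter; series mostly up to about 70 µM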
Aryl hydrocarbon receptor (Homo sapiens), sequence (P35869 whole entry, looked up): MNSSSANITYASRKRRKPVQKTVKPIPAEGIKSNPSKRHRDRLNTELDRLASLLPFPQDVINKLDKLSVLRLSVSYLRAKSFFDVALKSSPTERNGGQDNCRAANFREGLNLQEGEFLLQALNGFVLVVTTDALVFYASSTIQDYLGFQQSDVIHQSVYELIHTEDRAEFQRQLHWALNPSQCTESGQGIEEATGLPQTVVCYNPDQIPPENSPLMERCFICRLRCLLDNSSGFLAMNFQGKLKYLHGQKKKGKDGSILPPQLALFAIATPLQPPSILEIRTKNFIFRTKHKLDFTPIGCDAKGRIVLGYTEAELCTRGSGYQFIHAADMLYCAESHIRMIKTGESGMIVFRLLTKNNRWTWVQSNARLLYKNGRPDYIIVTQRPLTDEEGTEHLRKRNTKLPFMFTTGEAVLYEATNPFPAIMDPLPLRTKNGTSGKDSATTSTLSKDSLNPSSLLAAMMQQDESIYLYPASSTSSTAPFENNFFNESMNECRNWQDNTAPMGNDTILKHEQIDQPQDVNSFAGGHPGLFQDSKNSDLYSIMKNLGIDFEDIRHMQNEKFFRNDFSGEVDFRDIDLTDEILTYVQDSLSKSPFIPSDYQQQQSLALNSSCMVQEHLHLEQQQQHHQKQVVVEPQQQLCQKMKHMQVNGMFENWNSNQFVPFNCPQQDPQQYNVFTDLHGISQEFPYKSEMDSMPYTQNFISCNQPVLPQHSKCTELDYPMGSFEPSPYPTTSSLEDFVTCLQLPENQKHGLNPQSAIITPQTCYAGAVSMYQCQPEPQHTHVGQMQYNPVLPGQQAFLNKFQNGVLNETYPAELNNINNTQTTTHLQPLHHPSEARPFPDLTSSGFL
How it was run: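 Steps: seed HepG2-AhR-luc cells; allow 5 h at 37C; pin-transfer test compound or vehicle; incubate 24 h at 37C; add viability dye (30 min, 37C) and read fluorescence; add luciferase substrate (30 min, RT) and read luminescence.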

[3] = qHTS assay to identify small molecule that activate the aryl hydrocarbon receptor (AhR) signaling pathway - cell viability counter screen (AID 743086);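 further: HepG2 liver cells carrying the AhR DRE luciferase reporter; series mostly up to about 70 µM; nearly all actives have a fitted effect of over 45% in size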
How it was run: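 HepG2-AhR-luc (HG2L7.5c1) cells, 4000/well, were preincubated 5 h at 37C, exposed to compound in qHTS format for 24 hr at 37C, then given CellTiter-Fluor for 30 min; viability was read as fluorescence in the reporter wells.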

[4] = molecular target: Peroxisome proliferator-activated receptor gamma (Homo sapiens) (UniProt P37231); assay: qHTS assay to identify small molecule agonists of the peroxisome proliferator-activated receptor gamma (PPARg) signaling pathway (AID 743094; active means well fitted activation curve with a large enough effect in the signal ratio in the repeat runs, not every such curve was filed as active; the % refers to the signal ratio)
Peroxisome proliferator-activated receptor gamma (Homo sapiens), sequence (P37231 whole entry, looked up): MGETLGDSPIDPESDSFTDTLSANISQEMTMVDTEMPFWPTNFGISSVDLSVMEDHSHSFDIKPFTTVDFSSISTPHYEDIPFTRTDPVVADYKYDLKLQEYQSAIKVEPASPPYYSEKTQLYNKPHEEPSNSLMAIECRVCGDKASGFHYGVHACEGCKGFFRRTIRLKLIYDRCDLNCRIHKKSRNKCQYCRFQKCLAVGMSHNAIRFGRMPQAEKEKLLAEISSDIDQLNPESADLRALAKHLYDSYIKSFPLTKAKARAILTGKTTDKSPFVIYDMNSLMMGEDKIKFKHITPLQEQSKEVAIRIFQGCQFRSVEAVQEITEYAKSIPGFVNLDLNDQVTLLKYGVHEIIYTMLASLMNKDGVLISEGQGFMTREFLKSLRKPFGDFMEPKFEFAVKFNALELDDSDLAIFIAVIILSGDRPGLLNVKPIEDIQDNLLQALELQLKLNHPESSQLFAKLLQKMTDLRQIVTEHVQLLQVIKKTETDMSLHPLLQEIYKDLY
How it was run: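 GeneBLAzer PPARg UAS-bla HEK293H cells were plated, rested 5 h, then exposed to compounds for 17 h at 37C. Beta-lactamase activity was read by LiveBLAzer B/G FRET substrate fluorescence after 1 h at room temperature.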

[5] = molecular target: Peroxisome proliferator-activated receptor gamma (Homo sapiens) (UniProt P37231); assay: qHTS assay to identify small molecule antagonists of the peroxisome proliferator-activated receptor gamma (PPARg) signaling pathway (AID 743191; calls by dose curve; further: series mostly up to about 63 µM; nearly all actives have a fitted effect of over 30% in size)
How it was run: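 GeneBLAzer PPARg UAS-bla HEK293H cells carrying a UAS-driven beta-lactamase reporter were plated at 3000 cells/well, preincubated 5 h at 37C, then given compound for 17 h at 37C; LiveBLAzer B/G FRET substrate was read after 1 h at room temperature.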

[6] = qHTS assay to identify small molecule antagonists of the peroxisome proliferator-activated receptor gamma (PPARg) signaling pathway - cell viability counter screen (AID 743194); further: nearly all actives have a fitted effect of over 55% in size
How it was run: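 PPARg-UAS-bla HEK293H cells were plated, rested 5 h at 37 C, then treated with compounds plus rosiglitazone (50 nM final) for 17 h at 37 C; viability was then read by CellTiter-Glo luminescence after 30 min at room temperature.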

[7] = qHTS assay for small molecule agonists of the antioxidant response element (ARE) signaling pathway - cell viability counter screen (AID 743203; calls by dose curve; further: nearly all actives have a fitted effect of over 55% in size)
How it was run: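 ARE-bla HepG2 cells were plated, rested 5 h at 37C/5% CO2, then exposed to compounds in DMSO for 16 h. Viability was read as CellTiter-Glo luminescence after 30 min at room temperature, in the same wells as the ARE screen.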

[8] = qHTS assay for small molecule activators of the heat shock response signaling pathway - cell viability counter screen (AID 743209); further: nearly all actives have a fitted effect of over 50% in size
How it was run: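 HSE-bla HeLa cells plated overnight, then exposed to Tox21 compounds (23 nL in DMSO) for 5 h at 37 C. After the bla reporter read, CellTiter-Glo was added in the same wells and luminescence read after 30 min at room temperature.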

[9] = qHTS assay for small molecule agonists of the antioxidant response element (ARE) signaling pathway (AID 743202; active means well fitted activation curve with a large enough effect in the signal ratio in the repeat runs, not every such curve was filed as active; the % refers to the signal ratio; further: potency means the concentration at half of the fitted maximal effect)
How it was run: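 Compounds delivered in DMSO to ARE-bla HepG2 cells (2,000 cells/well, pre-incubated 5 h) and left 16 h at 37 C. LiveBLAzer B/G FRET substrate then added for 2 h at RT before fluorescence reading.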

[10] = qHTS assay for small molecule activators of the heat shock response signaling pathway (AID 743210; active means well fitted activation curve with a large enough effect in the signal ratio in the repeat runs, with a control signal flat, not every such curve was filed as active; the % refers to the signal ratio;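 further: HeLa cells with beta-lactamase reporter driven by heat shock elements; series mostly up to about 63 µM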)
How it was run: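 Reporter gene assay: HeLa cells stably bearing an HSE-bla construct, compound treatment 5 h at 37 C, LiveBLAzer substrate 2.5 h at RT, fluorescence intensity.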
On the % scale 0 is the no-effect control and ±100 the full control effect.

CCN(CC)C(C)CN1c2ccccc2Sc2ccccc21 (stereo unspecified)
inactive: Potency [1] | Potency [2] | Potency [3] | Potency [4] | Potency [5] | Potency [6] | Potency [7] | Potency [8]

CC(C)(C)c1ccc(S)cc1
inactive: Potency [1] | Potency [2] | Potency [3] | Potency [4] | Potency [5] | Potency [6] | Potency [8]

CC(C)=CCCC(C)CC=O (stereo unspecified)
inactive: Potency [1] | Potency [2] | Potency [3] | Potency [4] | Potency [6] | Potency [9] | Potency [7] | Potency [8]

CN(C)CC[C@@H](c1ccc(Br)cc1)c1ccccn1
inactive: Potency [1] | Potency [2] | Potency [3] | Potency [4] | Potency [5] | Potency [8] | outcome [10]

O=S(=O)(O)c1ccc(O)c2ncccc12
inactive: Potency [1] | Potency [2] | Potency [3] | Potency [4] | Potency [5] | Potency [6] | Potency [7] | Potency [8]

O=C(O)[C@@H]1[C@H]2C[C@H]3c4[nH]c5ccccc5c4CCN3C[C@@H]2CC[C@@H]1O
active: Potency [2] 7.17 µM
inactive: Potency [1] | Potency [3] | Potency [4] | Potency [6] | Potency [9] | Potency [7] | Potency [8]

CCCCCCOC(=O)CCC
inactive: Potency [1] | Potency [2] | Potency [3] | Potency [4] | Potency [6] | Potency [9] | Potency [7] | Potency [8]

COc1ccc(OC)c(OC)c1
inactive: Potency [1] | Potency [2] | Potency [3] | Potency [4] | Potency [5] | Potency [6] | Potency [7] | Potency [8]

C=C(C)C(=O)OCCN(C)C
inactive: Potency [1] | Potency [2] | Potency [3] | Potency [4] | Potency [5] | Potency [6] | Potency [7] | Potency [8] | outcome [10]

Cn1c(NCCN(CCO)CCCc2ccc([N+](=O)[O-])cc2)cc(=O)n(C)c1=O
inactive: Potency [1] | Potency [2] | Potency [3] | Potency [4] | Potency [6] | Potency [9] | Potency [7] | Potency [8]

CCOC(=O)CC(C)C
inactive: Potency [1] | Potency [2] | Potency [3] | Potency [4] | Potency [5] | Potency [9] | Potency [7] | Potency [8] | outcome [10]

Cc1cc(O)ccc1N
active: Potency [1] 54.8 µM | Potency [2] 61.4 µM | Potency [9] 21.8 µM
inactive: Potency [3] | Potency [4] | Potency [6] | Potency [7] | Potency [8]

O=C(C(=O)c1ccc(Br)cc1)c1ccc(Br)cc1
inactive: Potency [1] | Potency [2] | Potency [3] | Potency [4] | Potency [5] | Potency [6] | Potency [9] | Potency [8] | outcome [10]

Oc1ccc2c(c1)OCO2
inactive: Potency [1] | Potency [2] | Potency [3] | Potency [4] | Potency [6] | Potency [9] | Potency [7] | Potency [8] | outcome [10]

CCCC(=O)OCC
inactive: Potency [1] | Potency [2] | Potency [3] | Potency [4] | Potency [5] | Potency [6] | Potency [7] | Potency [8] | outcome [10]

O=C(Cl)c1c(Cl)cccc1Cl
inactive: Potency [1] | Potency [2] | Potency [3] | Potency [4] | Potency [6] | Potency [9] | Potency [7] | Potency [8] | outcome [10]

N#Cc1cc2ccccc2c2ccccc12
inactive: Potency [1] | Potency [3] | Potency [4] | Potency [5] | Potency [6] | Potency [7] | Potency [8] | outcome [10]
active: Potency [2] 61.4 µM

NC[C@H]1O[C@H](O[C@H]2[C@H](O)[C@@H](O[C@H]3O[C@H](CO)[C@@H](O)[C@H](N)[C@H]3O)[C@H](N)C[C@@H]2N)[C@H](O)[C@@H](O)[C@@H]1O
inactive: Potency [1] | activation [2] 0.116% [at 8.47 µM] | Potency [3] | Potency [4] | activity change, negative = cytotoxicity [6] -17.2% [at 5.95 µM] | activation [9] 4.43% [at 8.36 µM] | viability change, negative = cytotoxic [7] 7.86% [at 8.36 µM] | activity change, negative = cytotoxicity [8] 5.37% [at 5.95 µM]

CC(O)C1CCCCC1 (stereo unspecified)
inactive: Potency [1] | Potency [2] | Potency [3] | Potency [4] | Potency [5] | Potency [6] | Potency [7] | Potency [8] | outcome [10]

CCOc1nc2cccc(C(=O)O)c2n1Cc1ccc(-c2ccccc2-c2nn[nH]n2)cc1
inactive: Potency [1] | Potency [2] | Potency [3] | Potency [4] | Potency [5] | Potency [6] | Potency [7] | Potency [8] | outcome [10]

NCCCN(CCO)CCO
inactive: Potency [1] | Potency [2] | Potency [3] | Potency [4] | Potency [5] | Potency [6] | Potency [7] | Potency [8]

c1ccc(-c2nc[nH]c2-c2ccccc2)cc1
inactive: Potency [1] | Potency [2] | Potency [3] | Potency [4] | Potency [5] | Potency [6] | Potency [7] | Potency [8]

C=Cc1c(C)c2cc3[nH]c(cc4nc(cc5nc(cc1[nH]2)C(C)=C5CCC(=O)O)C(CCC(=O)O)=C4C)c(C)c3C=C
inactive: Potency [1] | Potency [2] | Potency [3] | Potency [4] | Potency [5] | Potency [6] | Potency [8]

Cn1c(=O)c2c(ncn2CC(O)CO)n(C)c1=O (stereo unspecified)
inactive: Potency [1] | Potency [2] | Potency [3] | Potency [4] | Potency [6] | Potency [9] | Potency [7] | Potency [8] | outcome [10]

O=C=NC1CCC(CC2CCC(N=C=O)CC2)CC1 (stereo unspecified)
inactive: Potency [1] | Potency [2] | Potency [3] | Potency [4] | Potency [6] | Potency [9] | Potency [7] | Potency [8]

Cc1occc1S
inactive: Potency [1] | Potency [2] | Potency [3] | Potency [4] | Potency [5] | Potency [6] | Potency [7] | Potency [8]

CCCCCC(CO)CCC (stereo unspecified)
inactive: Potency [1] | Potency [2] | Potency [3] | Potency [4] | Potency [6] | Potency [9] | Potency [7] | Potency [8]

O=C(c1ccccc1)c1ccc2n1CCC2C(=O)O (stereo unspecified)
inactive: Potency [1] | Potency [2] | Potency [3] | Potency [5] | Potency [6] | Potency [9] | Potency [8] | outcome [10]
